Records with an inconclusive call do not appear. Calls of active or inactive are those of the source. How the source made its calls: active means hit-call score of the fitted dose curve at least 0.9, where 1 is the maximum; inconclusive means response in the unintended direction; inactive means score below 0.9.

The AC50 is the concentration giving half of the maximal activity seen.

Experiment [1] is described as follows: ACEA_AR_agonist_AUC_viability: ACEA Biosciences xCELLigence Real-Time Cell Analysis on Androgen Receptor Agonism for Viability (AID 2283775).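 On AC50: viability read 80 hours after compound addition.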 In a few lines:
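22Rv1 cells; impedance growth kinetics; 8-pt 1:4 dilutions from 100 uM top final, ≤0.5% DMSO; n = 2; 80 h read; AUC viability, loss-of-signal vs DMSO.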

Experiment [2] can be described thus: ACEA_AR_antagonist_AUC_viability: ACEA Biosciences xCELLigence Real-Time Cell Analysis on Androgen Receptor Antagonism for Viability (AID 2283776).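 Further: 22Rv1 human prostate cancer cells growing on impedance electrode plates; area under impedance growth curve at 80 h after dosing as viability; hits lower the growth signal relative to DMSO meaning cytotoxicity.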 The gist of the method:
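Impedance read-out (RT-CES): area under growth curve at 80 h post-dose, loss of signal scored vs DMSO baseline. 22Rv1 cells; 8-pt 1:4 series, top 100 uM final, ≤0.5% DMSO; biological duplicate.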

Experiment [3] addresses Luciferin 4-monooxygenase (Photinus pyralis) (UniProt P08659). As to the kind of experiment: CCTE_Simmons_QuantiLum_inhib_2: CCTE's Firefly Luciferase Inhibition Assay, Simmons Lab (AID 2283767).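 On AC50: potency for inhibitors that lower luciferase luminescence relative to DMSO.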 In a few lines:
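Eight test concentrations, 5 nM up to 87.5 uM final, preincubated 30min at 37C in the dark with purified luciferase (0.5% DMSO final). Detection reagent (150uM D-luciferin, 147uM dATP, 75uM CoA, pH 7.8) injected per well before kinetic luminescence read; three replicates.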

Chain of Luciferin 4-monooxygenase (Photinus pyralis) (P08659 whole entry, looked up): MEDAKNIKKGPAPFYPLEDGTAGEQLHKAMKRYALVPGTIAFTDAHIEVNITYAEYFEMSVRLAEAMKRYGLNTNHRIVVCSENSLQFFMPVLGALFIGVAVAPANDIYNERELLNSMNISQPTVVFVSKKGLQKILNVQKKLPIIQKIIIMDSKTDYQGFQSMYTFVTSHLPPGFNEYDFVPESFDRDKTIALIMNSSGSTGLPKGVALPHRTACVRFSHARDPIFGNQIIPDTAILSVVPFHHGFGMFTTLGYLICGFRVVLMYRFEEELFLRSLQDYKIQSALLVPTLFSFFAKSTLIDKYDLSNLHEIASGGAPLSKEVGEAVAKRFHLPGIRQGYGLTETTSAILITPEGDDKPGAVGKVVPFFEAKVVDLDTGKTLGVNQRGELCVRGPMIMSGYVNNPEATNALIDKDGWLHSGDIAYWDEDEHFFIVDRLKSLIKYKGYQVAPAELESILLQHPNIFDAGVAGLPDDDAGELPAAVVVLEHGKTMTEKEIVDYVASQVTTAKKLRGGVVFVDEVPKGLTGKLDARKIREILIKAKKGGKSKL

Consider `CCCCCCCCCCCCCC(=O)OCC(O)CO` (stereo unspecified), for which the call in experiment [1] and in experiment [2] was inactive.
In the case of `CC(C=O)Cc1ccc(C(C)(C)C)cc1` (stereo unspecified), the molecule was classed as inactive in experiment [1] and in experiment [2].
`C=Cc1ccc(C)cc1`: in experiment [1], the call was inactive.
Same read-out and setting: the value for `CCCCCCCCCC(=O)OC` was “inactive”.
On to `Nc1ccc2cc(S(=O)(=O)O)cc(O)c2c1N=Nc1ccccc1C(F)(F)F`, for which the concentration at half-maximal activity (AC50) in experiment [3] was 51.7 µM (active). Further, in experiment [2], the outcome was inactive.
On to `CCCCCCCCCCCCCCN(CCO)CCO`, for which the concentration at half-maximal activity (AC50) in experiment [1] was 23.7 µM (active); in experiment [2], 28.4 µM (active).
As for `Clc1ccc(C(c2ccccc2Cl)C(Cl)Cl)cc1` (stereo unspecified), the molecule was called inactive in experiment [1] and in experiment [2].
With `CCc1cc(Cc2cc(CC)cc(C(C)(C)C)c2O)c(O)c(C(C)(C)C)c1`, the molecule was called inactive in experiment [3]. Also, the concentration at half-maximal activity (AC50) was 24.3 µM (active) in experiment [1] and 22.9 µM (active) in experiment [2].
For the molecule `CCC(=O)O[C@@H]1C[C@H]2CC[C@]1(C)C2(C)C`, the molecule was called inactive in experiment [1].
With `CCCCCCCC/C=C\CCCCCCCC(=O)OCC`, the call in experiment [1] and in experiment [2] was inactive.
For the molecule `OC[C@H]1O[C@@H]2O[C@H]3[C@H](O)[C@@H](O)[C@@H](O[C@H]4[C@H](O)[C@@H](O)[C@@H](O[C@H]5[C@H](O)[C@@H](O)[C@@H](O[C@H]6[C@H](O)[C@@H](O)[C@@H](O[C@H]7[C@H](O)[C@@H](O)[C@@H](O[C@H]8[C@H](O)[C@@H](O)[C@@H](O[C@H]9[C@H](O)[C@@H](O)[C@@H](O[C@H]1[C@H](O)[C@H]2O)O[C@@H]9CO)O[C@@H]8CO)O[C@@H]7CO)O[C@@H]6CO)O[C@@H]5CO)O[C@@H]4CO)O[C@@H]3CO`, the result in experiment [1] and in experiment [2] was inactive.
As to `CCOC(=O)c1ccc(N)cc1`, the outcome in experiment [3], in experiment [1] and in experiment [2] was inactive.
Turning to `COCCOCCOCCO`, the call in experiment [1] was inactive.
For the molecule `CC(C)CCCCCCCCCCCCCCC(=O)O`, the molecule was classed as inactive in experiment [3], in experiment [1] and in experiment [2].
`CC(C)CCCCCCc1ccc(OCCOCCO)cc1`: the molecule was called inactive in experiment [1] and in experiment [2].
On to `CCCCCCCCC=CCCCCCCCC1=NCCN1CCO`, for which the outcome in experiment [3], in experiment [1] and in experiment [2] was inactive.
Regarding `CCCCC1CCC(O)CC1` (stereo unspecified), the result in experiment [1] and in experiment [2] was inactive.
As for `CCCCCCCCCCCCN1CCCCCC1=O`, the molecule was classed as inactive in experiment [1].
With `c1ccc(Oc2ccccc2)cc1`, the outcome in experiment [1] was inactive.
`C#CC(C)(O)CC(C)C` (stereo unspecified): the molecule was classed as inactive in experiment [1] and in experiment [2].
Consider `Nc1ccccc1[N+](=O)[O-]`, for which the molecule was called inactive in experiment [1].
`CN(C)c1cccc(O)c1`: the AC50 in experiment [3] is 40.6 µM (active). For the same molecule, in experiment [2], the call was inactive.
Take `CC1CC(O)CC(C)(C)C1` (stereo unspecified): the molecule was called inactive in experiment [1] and in experiment [2].
For `CCCCCCC(CO)CCCC` (stereo unspecified), the result in experiment [1] and in experiment [2] was inactive.
For the molecule `CN1C(=O)c2ccccc2C1=O`, the result in experiment [1] and in experiment [2] was inactive.
Take `Cc1ccc(S(N)(=O)=O)cc1`: the molecule was called inactive in experiment [2].
`COS(=O)(=O)O`: the molecule was classed as inactive in experiment [1] and in experiment [2].
In the case of `CCCCOC(=O)CCCCCCCC(=O)OCCCC`, the molecule was called inactive in experiment [1] and in experiment [2].
For the molecule `CCCCCC(C)=O`, the result in experiment [1] and in experiment [2] was inactive.
`CCCCCCCCCCCC(=O)OCC(O)CO` (stereo unspecified): the molecule was called inactive in experiment [2].
On to `CCCCC(CC)COC(C)=O` (stereo unspecified), for which the molecule was called inactive in experiment [2].
For the molecule `CC(=O)O[C@H]1C[C@@H]2CC[C@@]1(C)C2(C)C`, the molecule was classed as inactive in experiment [2].
Turning to `CCCC(C)=O`, the result in experiment [1] and in experiment [2] was inactive.
Regarding `COC(=O)c1ccc(C)cc1C1=NC(C)(C(C)C)C(=O)N1` (stereo unspecified) (tested in a mixture with another compound), the outcome in experiment [2] was inactive.
On the same count and under the same terms, the value for `O=C(CC(=O)c1ccccc1)c1ccccc1` was “inactive”.
`O=C1NC2NC(=O)NC2N1` (stereo unspecified): the molecule was called inactive in experiment [1] and in experiment [2].
For `CC(=O)O[C@@H]1CC2CCC1(C)C2(C)C` (stereo partly specified), the molecule was classed as inactive in experiment [1] and in experiment [2].
As to `C=C(C)[C@@H]1CC=C(C)C(=O)C1`, the molecule was classed as inactive in experiment [1] and in experiment [2].
For the molecule `C=C1C[C@]23C[C@@]1(O)CC[C@H]2[C@@]12C=C[C@H](O)[C@@](C)(C(=O)O1)[C@H]2[C@@H]3C(=O)O`, the result in experiment [2] was inactive.
`CCCCCCCC(=O)OCC(O)CO` (stereo unspecified): the outcome in experiment [1] and in experiment [2] was inactive.
Take `O=Cc1ccccc1S(=O)(=O)O`: the AC50 in experiment [1] was 1.24 µM (active). Further, the outcome in experiment [2] was inactive.
As to `CC(C)c1ccccc1O`, in experiment [2], the result was inactive.
On to `C=CC(=O)OCCCC`, for which the call in experiment [1] and in experiment [2] was inactive.
`CS(C)=O`: the molecule was called inactive in experiment [1] and in experiment [2].
For `O=C1OC(=O)c2c(Cl)c(Cl)c(Cl)c(Cl)c21`, the call in experiment [1] and in experiment [2] was inactive.
As for `CCCOCCO`, the molecule was classed as inactive in experiment [1] and in experiment [2].
As to `OCC(O)c1ccccc1` (stereo unspecified), the molecule was classed as inactive in experiment [1] and in experiment [2].
With `CCCC(=O)OC(C)(C)Cc1ccccc1`, the outcome in experiment [1] and in experiment [2] was inactive.
For `O=C(c1ccccc1)C(O)c1ccccc1` (stereo unspecified), the result in experiment [2] was inactive.
Regarding `CCOC(=O)C1OC1c1ccccc1` (stereo unspecified), the molecule was classed as inactive in experiment [1] and in experiment [2].
Take `C[C@H]1O[C@@H](O[C@H]2[C@@H](O)C[C@H](O[C@H]3[C@@H](O)C[C@H](O[C@H]4CC[C@@]5(C)[C@H](CC[C@@H]6[C@@H]5C[C@@H](O)[C@]5(C)[C@@H](C7=CC(=O)OC7)CC[C@]65O)C4)O[C@@H]3C)O[C@@H]2C)C[C@H](O)[C@@H]1O`: the AC50 is 0.00928 µM (active) in experiment [1] and 0.0148 µM (active) in experiment [2].
Turning to `CC1CCC(C(C)C)C(O)C1` (stereo unspecified), the result in experiment [1] and in experiment [2] was inactive.
Turning to `OCCc1ccccc1`, the result in experiment [1] and in experiment [2] was inactive.
With `CCCCCCCCSCCO`, the outcome in experiment [1] and in experiment [2] was inactive.
With `O=P(O)(O)O`, the result in experiment [1] was inactive. Besides, in experiment [2], the AC50 is 8.69 µM (active).
As for `C[Si](C)(C)O[Si](C)(C)C`, the molecule was called inactive in experiment [1] and in experiment [2].
Take `ON=C1CCCCC1`: the outcome in experiment [2] was inactive.
